Source: PubChem BioAssay AID624305 (National Center for Advancing Translational Sciences (NCATS), 2012)
Records with an inconclusive call do not appear. Calls of active or inactive are those of the source. Calls come from the whole dose curve; as a rule, active = well fitted activation curve with a large enough effect; inconclusive = small, poorly fitted or top-dose-only effect; inactive = no such curve, though single readings can be large or run the other way.

Test: qHTS assay for re-activators of p53 using a Luc reporter: Hit Validation; note: nearly all actives have a fitted effect of over 75% in size; for activation: 0% is about no effect
Settings: p53-responsive luciferase reporter cells, luminescence, H1299 line expressing heat-sensitive Ala138Val p53; series mostly up to 46.1 µM; activation: at the top concentration
How it was run: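 H1299 (p53-null) cells stably carrying p53-A138V and a BP100-luciferase reporter, 1000 cells/well, treated 24 h at 37 deg C. Compounds at several concentrations, 1:5 dilution; nocodazole control; luminescence read after 10 min with detection reagent.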
Potency is the fitted concentration of half-maximal effect.

Row | SMILES | activation | Potency
1 | O=C(Nc1ccc(Cl)cc1)Nc1nnc(SCc2ccccc2)s1 | 41.1% (inactive) | –
2 | CN(C(=O)NC(=O)C1=C(N2CCOCC2)/C(=C/c2ccccc2)CC1)S(C)(=O)=O | 32.3% (inactive) | –
3 | O=c1oc(-c2ccc(O)c(O)c2)cc2cc(O)cc(O)c12 | – | 11600 nM (active)
4 | CCOc1ccc2cc(C#N)c(SCC(=O)OC)nc2c1 | – | 2910 nM (active)
5 | COc1ccccc1C(=O)NC(=S)NNC(=O)c1sc2ccccc2c1Cl | 43.8% (inactive) | –
6 | O=C(O)C1CC(=O)N(c2ccc(Br)cc2)C1 (stereo not drawn) | -4.17% (inactive) | –
7 | c1ccc(-c2cc3cc4c(cc3cn2)OCO4)cc1 | – | 11600 nM (active)
8 | CCOc1ccc(NC(=O)c2cnsn2)cc1 | – | 2310 nM (active)
9 | O=C(/C=C/c1ccco1)Nc1ccccn1 | – | 2310 nM (active)
10 | CC(=O)Nc1ccc(SCC(=O)c2cc(C)n(-c3ccccc3)c2C)cc1 | – | 5800 nM (active)
11 | CCOc1ccc(OCc2cccc(C(=O)N3CCCC3)c2)cc1 | – | 517 nM (active)
12 | O=C(N/N=C\c1cc(Cl)ccc1O)c1ccc(S(=O)(=O)N2CCCCC2)cc1 | 31.2% (inactive) | –
13 | CC(=O)c1ccc(Nc2ncnc3c2oc2ccccc23)cc1 | – | 1640 nM (active)
14 | COc1ccc(C(=O)O/N=C(\N)c2ccccc2)c(OC)c1 | – | 366 nM (active)
15 | Cc1ccc2cc(C#N)c(NCc3ccco3)nc2c1 | -78.1% (inactive) | –
16 | CCOc1ccc2c(c1)C(=NNC(=O)c1ccncc1)c1cc(OCC)ccc1-2 | 18.2% (inactive) | –
17 | N#C/C(=C\c1ccccc1[N+](=O)[O-])c1nc(C2CC2)cs1 | – | 23100 nM (active)
18 | Cc1ccsc1/C=C(\C#N)C(=O)Nc1c(C)n(C)n(-c2ccccc2)c1=O | -19.8% (inactive) | –
19 | CC(C)(C)c1ccc(NC(=O)COC(=O)c2ccc(NS(=O)(=O)c3ccc(F)c(F)c3)cc2)cc1 | -88% (inactive) | –

Row | SMILES | activation | Potency
20 | CC1CCC(NC(=O)C2CCN(C(=O)Nc3ccccc3)CC2)CC1 (stereo not drawn) | 27.6% (inactive) | –
21 | CN1CCN(C(=O)c2cc3ccccc3cc2O)CC1 | 17.7% (inactive) | –
22 | CNc1ccc(/C=C/C(=O)c2ccc(C)cc2)cc1[N+](=O)[O-] | 15.1% (inactive) | –
23 | COc1ccc(-c2csc(NCc3ccco3)n2)cc1C | – | 18400 nM (active)
24 | Cc1ccc2cc3cc(C(=O)N4CCCCCC4)oc3nc2c1 | – | 10300 nM (active)
25 | c1ccc2oc(C3=NNC(=NC4CC4)SC3)cc2c1 | – | 366 nM (active)
26 | CN(C)c1ccc(/C=N/N=C/c2ccccc2O)cc1 | – | 461 nM (active)
27 | N/C(=N\OC(=O)c1ccccc1Cl)c1ccc(Cl)cc1 | – | 9200 nM (active)
28 | CC1C(=O)CCN(C(C)(C)C)C1C (stereo not drawn) | 5.21% (inactive) | –
29 | Cc1ccc(NC2=C(Cl)C(=O)c3ccccc3C2=O)cc1 | -89.1% (inactive) | –
30 | S=C(Nc1ccccc1)Nc1nc2ccccc2n1CCOc1ccc(Br)cc1 | -11.5% (inactive) | –
31 | CC(C)CCn1cnc2c(sc3nc4c(cc32)CSC(C)(C)C4)c1=O | – | 517 nM (active)
32 | O=C(NOCc1ccccc1)c1ccc(Cl)cc1 | – | 1840 nM (active)
33 | O=C(CNc1ccccc1)N/N=C/c1c[nH]c2ccccc12 | 25.5% (inactive) | –
34 | O=C(Cn1cc(SCc2ccc(F)cc2)c2ccccc21)N1CCOCC1 | -86.5% (inactive) | –
35 | CC(Sc1nc(N)cc(=O)[nH]1)C(=O)NNC(=O)c1cccc(Cl)c1 (stereo not drawn) | -18.8% (inactive) | –
36 | Cc1cccc(NC(=O)/C=C/c2ccc(Cl)cc2)n1 | – | 2310 nM (active)
37 | Cc1ccc(C(=O)Nc2ncc3c(n2)CC(c2ccco2)CC3=O)cc1 (stereo not drawn) | 31.8% (inactive) | –
38 | COC(=O)C1=C(C(=O)c2ccccc2)C(c2ccc(OC)c(OC)c2)Nc2nnnn21 (stereo not drawn) | 7.81% (inactive) | –
